# Results published in PubChem BioAssay AID1159580 (chemical genetic matrix, 2015).
# Screen size: about 5,500 compounds; about 2,000 (36%) were called active. Roughly 18% stayed inconclusive and do not appear here. The list shows a part of the results. A number with no mark means an inactive call. Cut-off read from the data, not from the text of the source: active = normalized growth mostly below about 0.91 (no sharp cut-off); inconclusive = no clear call, values can overlap the other calls; inactive = mostly above about 0.92.
# Test: chemical genetic growth profiling, strain panel (AID 1159580);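 note: tested at 20 µM; growth read once vehicle control cultures reached saturation at 30 °C; 1 = growth at the plate median or of vehicle wells; lower values mean less growth of the strain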
# Details: S. cerevisiae deletion strains, growth OD
compound,measurement,setting,value
CC(C)=CCc1c2c(c(O)c3c(=O)c(O)c(-c4ccccc4)oc13)C=CC(C)(C)O2,normalized growth,"locus YAL021C, strain ccr4, active compounds read low",0.79 (active)
same,normalized growth,"locus YAL026C, strain drs2, active compounds read low",0.566 (active)
same,normalized growth,"locus YAL030W, strain snc1, active compounds read low",0.886 (active)
same,normalized growth,"locus YBL061C, strain skt5, active compounds read low",0.688 (active)
same,normalized growth,"locus YBR009C, strain hhf1, active compounds read low",0.917
same,normalized growth,"locus YBR021W, strain FUR4, active compounds read low",0.958
same,normalized growth,"locus YBR023C, strain chs3, active compounds read low",0.687 (active)
same,normalized growth,"locus YBR171W, strain sec66, active compounds read low",0.939
same,normalized growth,"locus YBR229C, strain ROT2, active compounds read low",0.829 (active)
same,normalized growth,"locus YBR231C, strain swc5, active compounds read low",0.678 (active)
same,normalized growth,"locus YBR279W, strain paf1, active compounds read low",0.988
same,normalized growth,"locus YCL011C, strain gbp2, active compounds read low",0.683 (active)
same,normalized growth,"locus YCL016C, strain dcc1, active compounds read low",0.962
same,normalized growth,"locus YCL029C, strain bik1, active compounds read low",0.678 (active)
same,normalized growth,"locus YCL061C, strain MRC1, active compounds read low",0.748 (active)
same,normalized growth,"locus YCL069W, strain vba3, active compounds read low",0.751 (active)
same,normalized growth,"locus YCR088W, strain abp1, active compounds read low",0.835 (active)
same,normalized growth,"locus YDL005C, strain med2, active compounds read low",0.981
same,normalized growth,"locus YDL035C, strain GPR1, active compounds read low",0.589 (active)
same,normalized growth,"locus YDL040C, strain nat1, active compounds read low",1.01
same,normalized growth,"locus YDL074C, strain BRE1, active compounds read low",0.49 (active)
same,normalized growth,"locus YDL101C, strain DUN1, active compounds read low",0.628 (active)
same,normalized growth,"locus YDL185W, strain tfp1, active compounds read low",0.769 (active)
same,normalized growth,"locus YDL192W, strain arf1, active compounds read low",0.732 (active)
same,normalized growth,"locus YDR001C, strain nth1, active compounds read low",0.931
same,normalized growth,"locus YDR069C, strain doa4, active compounds read low",0.613 (active)
same,normalized growth,"locus YDR101C, strain arx1, active compounds read low",0.809 (active)
same,normalized growth,"locus YDR137W, strain rgp1, active compounds read low",1.04
same,normalized growth,"locus YDR159W, strain sac3, active compounds read low",0.876
same,normalized growth,"locus YDR162C, strain NBP2, active compounds read low",0.326 (active)
same,normalized growth,"locus YDR195W, strain ref2",0.896
same,normalized growth,"locus YDR297W, strain sur2, active compounds read low",0.821 (active)
same,normalized growth,"locus YDR318W, strain mcm21, active compounds read low",0.73 (active)
same,normalized growth,"locus YDR334W, strain swr1, active compounds read low",0.582 (active)
same,normalized growth,"locus YDR335W, strain msn5, active compounds read low",0.793 (active)
same,normalized growth,"locus YDR388W, active compounds read low",0.745 (active)
same,normalized growth,"locus YDR392W, strain spt3, active compounds read low",0.602 (active)
same,normalized growth,"locus YDR502C, strain sam2, active compounds read low",0.794 (active)
same,normalized growth,"locus YEL003W, strain gim4, active compounds read low",0.683 (active)
same,normalized growth,"locus YEL037C, strain rad23, active compounds read low",0.788 (active)
same,normalized growth,"locus YEL061C, strain CIN8 (second series), active compounds read low",0.876 (active)
same,normalized growth,"locus YER015W, strain faa2, active compounds read low",0.457 (active)
same,normalized growth,"locus YER016W, strain bim1, active compounds read low",0.987
same,normalized growth,"locus YER110C, active compounds read low",0.927
same,normalized growth,"locus YER111C, strain swi4, active compounds read low",0.734 (active)
same,normalized growth,"locus YER155C, strain BEM2 (second series), active compounds read low",0.755 (active)
same,normalized growth,"locus YER155C, strain BEM2, active compounds read low",0.762 (active)
same,normalized growth,"locus YER167W, strain BCK2, active compounds read low",0.683 (active)
same,normalized growth,"locus YFR010W, strain ubp6, active compounds read low",0.632 (active)
same,normalized growth,"locus YGL078C, strain dbp3, active compounds read low",0.942
same,normalized growth,"locus YGL086W, strain mad1, active compounds read low",0.701 (active)
same,normalized growth,"locus YGL167C, strain pmr1, active compounds read low",0.996
same,normalized growth,"locus YGL173C, strain kem1, active compounds read low",0.475 (active)
same,normalized growth,"locus YGL227W, strain vid30, active compounds read low",0.973
same,normalized growth,"locus YGL240W, strain doc1, active compounds read low",0.977
same,normalized growth,"locus YGL248W, strain PDE1, active compounds read low",0.586 (active)
same,normalized growth,"locus YGL253W, strain hxk2, active compounds read low",0.657 (active)
same,normalized growth,"locus YGR078C, strain PAC10, active compounds read low",0.554 (active)
same,normalized growth,"locus YGR135W, strain pre9, active compounds read low",0.69 (active)
same,normalized growth,"locus YGR252W, strain gcn5, active compounds read low",0.774
same,normalized growth,"locus YHR013C, strain ard1, active compounds read low",0.998
same,normalized growth,"locus YHR027C, strain rpn1, active compounds read low",0.356 (active)
same,normalized growth,"locus YHR079C, strain IRE1 (second series), active compounds read low",0.774 (active)
same,normalized growth,"locus YHR094C, strain hxt1, active compounds read low",0.828 (active)
same,normalized growth,"locus YHR129C, strain ARP1, active compounds read low",0.55 (active)
same,normalized growth,"locus YHR142W, strain chs7, active compounds read low",0.653 (active)
same,normalized growth,"locus YHR200W, strain rpn10, active compounds read low",0.731 (active)
same,normalized growth,"locus YIL066C, strain RNR3, active compounds read low",0.54 (active)
same,normalized growth,"locus YIL073C, strain SPO22, active compounds read low",0.32 (active)
same,normalized growth,"locus YIL125W, strain kgd1, active compounds read low",0.88 (active)
same,normalized growth,"locus YIR030C, strain dcg1, active compounds read low",0.837 (active)
same,normalized growth,"locus YJL092W, strain hpr5, active compounds read low",0.834 (active)
same,normalized growth,"locus YJL095W, strain BCK1 (second series), active compounds read low",0.628 (active)
same,normalized growth,"locus YJL095W, strain BCK1, active compounds read low",0.379 (active)
same,normalized growth,"locus YJL115W, strain asf1, active compounds read low",0.829 (active)
same,normalized growth,"locus YJL129C, strain trk1, active compounds read low",0.894
same,normalized growth,"locus YJL134W, strain LCB3, active compounds read low",0.778 (active)
same,normalized growth,"locus YJL154C, strain vps35, active compounds read low",0.817 (active)
same,normalized growth,"locus YJL164C, strain tpk1, active compounds read low",0.732 (active)
same,normalized growth,"locus YJL166W, strain qcr8, active compounds read low",0.891 (active)
same,normalized growth,"locus YJL168C, strain set2, active compounds read low",0.864 (active)
same,normalized growth,"locus YJL187C, strain SWE1 (second series), active compounds read low",0.417 (active)
